Measurements: PubChem BioAssay (EPA / NIEHS)
Several values for one entry are separate records, joined by “and”; a condition that tells them apart may be missing. Identical values can stand only once. Results filed as inconclusive are left out. Some compounds were tested as several samples or in several runs, with calls that do not always agree. Activity calls are given as the source filed them. The calls were made as follows: active = hit-call score of the fitted dose curve at least 0.9, where 1 is the maximum; inconclusive = response in the unintended direction; inactive = score below 0.9.

Columns and labels:
[1] = biological target: Cellular tumor antigen p53 (Homo sapiens) (UniProt P04637); assay: TOX21_p53_BLA_p2_ratio: Tox21 HCT-116 p53 Agonism Beta-lactamase Assay, Ratio, Phase 2 (AID 2283592)
Outline: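 First, HCT116 reporter cells settle for 5 h at 37C. Next, DMSO compound solutions are pinned in (217-fold dilution) and left 16 h. Finally, CCF4-AM substrate is loaded 2 h at room temperature and the 460/530 nm ratio read.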

[2] = TOX21_p53_BLA_p4_viability: Viability Assessment in the Tox21 HCT-116 p53 Agonism Beta-lactamase Assay, Phase 4 (AID 2283597);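 also: hits lower the luminescence signal meaning cytotoxicity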
Outline: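 4000 HCT116 cells per well; 5 h attachment; compounds from DMSO, 217-fold dilution; 16 h at 37C. Then CCF4-AM, 2 h RT, followed by CellTiter-Glo, 30 min RT, luminescence. Decrease = cytotoxicity.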

[3] = biological target: Cellular tumor antigen p53 (Homo sapiens) (UniProt P04637); assay: TOX21_p53_BLA_p5_ratio: Tox21 HCT-116 p53 Agonism Beta-lactamase Assay, Ratio, Phase 5 (AID 2283599)
Outline: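 Beta-lactamase reporter ratio (blue 460 nm over green 530 nm, 405 nm excitation) after 2 h CCF4-AM loading, in HCT-116 cells exposed 16 h at 37 C to compounds pinned at 217-fold dilution. Increases relative to DMSO baseline scored.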

[4] = TOX21_p53_BLA_p5_viability: Viability Assessment in the Tox21 HCT-116 p53 Agonism Beta-lactamase Assay, Phase 5 (AID 2283600)
Outline: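 Decreased CellTiter-Glo luminescence denotes lost viability. Exposure: 16 h at 37C, 5% CO2, with compounds from DMSO stocks diluted 217-fold in wells of 4000 cells.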

[5] = biological target: Cellular tumor antigen p53 (Homo sapiens) (UniProt P04637); assay: TOX21_p53_BLA_p4_ratio: Tox21 HCT-116 p53 Agonism Beta-lactamase Assay, Ratio, Phase 4 (AID 2283601)
Outline: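 Signal is the blue/green (460nm/530nm) ratio of cleaved versus uncleaved CCF4-AM substrate, read after 2 h substrate loading. Cells were HCT116 carrying the p53-responsive beta-lactamase reporter, dosed 16 h at 37C, 5% CO2; CellTiter-Glo measured in parallel.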

[6] = Tanguay_ZF_120hpf_YSE_legacy: (Legacy) Oregon State University Tanguay Lab 120 Hour Post-fertilization zebrafish Assay for Yolk Sac Edema (AID 2283634);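 as to AC50: actives raise the incidence of yolk sac edema above the DMSO baseline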
Outline: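 Dechorionated Tropical 5D wild-type zebrafish embryos were exposed statically, one per well, from 6 to 120 hpf at 28C in 0.64% DMSO. Yolk sac edema was scored present/absent by brightfield at 120 hpf, and dead embryos were excluded.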

[7] = Tanguay_ZF_120hpf_AXIS_legacy: (Legacy) Oregon State University Tanguay Lab 120 Hour Post-fertilization zebrafish Assay for Body Axis Malformation (AID 2283635);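 as to AC50: potency for an increased fraction of larvae scored with body axis malformation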
Outline: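 Dechorionated wild-type Tropical 5D zebrafish embryos, one per well, statically exposed from 6 hpf to 120 hpf at 28C in 0.64% DMSO final. Body axis malformation scored present/absent by brightfield microscopy at 120 hpf; dead embryos excluded.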

[8] = Tanguay_ZF_120hpf_SNOU_legacy: (Legacy) Oregon State University Tanguay Lab 120 Hour Post-fertilization zebrafish Assay for Snout Malformation (AID 2283637)
Outline: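 Binary snout-malformation call at 120 hpf in wild-type 5D embryos, chorion removed by pronase, under static exposure from 6 hpf at 28C (0.64% DMSO). Embryos dying by 24 or 120 hpf excluded.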

[9] = Tanguay_ZF_120hpf_JAW_legacy: (Legacy) Oregon State University Tanguay Lab 120 Hour Post-fertilization zebrafish Assay for Jaw Malformation (AID 2283638);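 as to AC50: active means more embryos with jaw malformation than DMSO controls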
Outline: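 Dechorionated Tropical 5D wild-type zebrafish embryos, one per well, exposed statically from 6 hpf to 120 hpf at 28C in 0.64% DMSO. Jaw malformation was scored by brightfield microscopy as present or absent. It was not scored in dead embryos.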

[10] = Tanguay_ZF_120hpf_OTIC_legacy: (Legacy) Oregon State University Tanguay Lab 120 Hour Post-fertilization zebrafish Assay for Otic Vesicle Malformation (AID 2283639)
Outline: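 Binary scoring of otic vesicle defects at 120 hpf in zebrafish (Tropical 5D) held under static exposure at 28C, sealed and shaded, with final DMSO 0.64%. Embryos dying by 24 or 120 hpf excluded; fitted positively against DMSO.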

[11] = Tanguay_ZF_120hpf_PE_legacy: (Legacy) Oregon State University Tanguay Lab 120 Hour Post-fertilization zebrafish Assay for Pericardial Edema (AID 2283640);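 as to AC50: potency for increased incidence of pericardial edema versus DMSO baseline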
Outline: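 Tropical 5D wild-type zebrafish embryos were statically exposed until 120 hpf at 28C, with 0.64% DMSO final. Pericardial edema was scored by brightfield as present or absent; endpoints were not scored in dead embryos.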

[12] = Tanguay_ZF_120hpf_BRAI_legacy: (Legacy) Oregon State University Tanguay Lab 120 Hour Post-fertilization zebrafish Assay for Brain Malformation (AID 2283641)
Outline: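 Tropical 5D wild-type zebrafish embryos exposed statically until 120 hpf at 28C, 0.64% DMSO final, sealed and dark. Brain malformation scored present/absent by brightfield at 120 hpf; dead embryos excluded. Trimethyltin chloride 5uM positive control.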

[13] = TOX21_p53_BLA_p2_viability: Viability Assessment in the Tox21 HCT-116 p53 Agonism Beta-lactamase Assay, Phase 2 (AID 2283591);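 also: actives lower the ATP signal meaning cytotoxicity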
Outline: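 Cytotoxicity readout: CellTiter-Glo ATP luminescence, 30 min at room temperature, after the beta-lactamase read. Cells were HCT116 exposed 16 h at 37C to compounds pin-transferred at 217-fold dilution from DMSO stocks.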

[14] = biological target: Cellular tumor antigen p53 (Homo sapiens) (UniProt P04637); assay: TOX21_p53_BLA_p3_ratio: Tox21 HCT-116 p53 Agonism Beta-lactamase Assay, Ratio, Phase 3 (AID 2283596)
Outline: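 Cells were seeded at 4000/well, rested 5 h at 37C, then dosed with DMSO compound solutions (217-fold dilution) for 16 h. CCF4-AM substrate was loaded for 2 h at room temperature, and the 460/530 nm emission ratio was fitted for gain of signal versus DMSO.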

[15] = Tanguay_ZF_120hpf_EYE_legacy: (Legacy) Oregon State University Tanguay Lab 120 Hour Post-fertilization zebrafish Assay for Eye Malformation (AID 2283636);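 also: binary presence or absence of eye malformation scored by brightfield in 120 hpf larvae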
Outline: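 Binary brightfield scoring of eye defects at 120 hpf after static exposure from 6 hpf of single pronase-dechorionated wild-type embryos (28C, 0.64% DMSO). Non-mortality endpoints omitted where embryos died; fit vs DMSO.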

[16] = TOX21_p53_BLA_p3_viability: Viability Assessment in the Tox21 HCT-116 p53 Agonism Beta-lactamase Assay, Phase 3 (AID 2283593);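 also: cells exposed to compound for 16 h before reading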
Outline: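 Cellular ATP was quantified by CellTiter-Glo luminescence, read after 30 min at room temperature. Beforehand, HCT116 cells (4000/well) received compound 5 h post-seeding, 217-fold diluted from DMSO, then incubated 16 h at 37C.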

[17] = Tanguay_ZF_120hpf_SOMI_legacy: (Legacy) Oregon State University Tanguay Lab 120 Hour Post-fertilization zebrafish Assay for Somite Malformation (AID 2283647)
Outline: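 Dechorionated Tropical 5D wild-type zebrafish embryos, one per well from 6 hpf, statically exposed at 28C to 120 hpf in 0.64% DMSO; somite malformation scored present/absent by brightfield; trimethyltin 5 uM positive control; dead embryos not scored.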

[18] = Tanguay_ZF_120hpf_MORT_legacy: (Legacy) Oregon State University Tanguay Lab 120 Hour Post-fertilization zebrafish Assay for Mortality (AID 2283633);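 as to AC50: fitted as increase in binary mortality versus DMSO negative control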
Outline: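 Dechorionated Tropical 5D wild-type zebrafish embryos, one per well from 6 hpf, static exposure in 0.64% DMSO at 28C until 120 hpf. Mortality scored as binary by brightfield microscopy at 24 and 120 hpf.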

Measured: AC50

Chain of Cellular tumor antigen p53 (Homo sapiens) (P04637 whole entry, looked up): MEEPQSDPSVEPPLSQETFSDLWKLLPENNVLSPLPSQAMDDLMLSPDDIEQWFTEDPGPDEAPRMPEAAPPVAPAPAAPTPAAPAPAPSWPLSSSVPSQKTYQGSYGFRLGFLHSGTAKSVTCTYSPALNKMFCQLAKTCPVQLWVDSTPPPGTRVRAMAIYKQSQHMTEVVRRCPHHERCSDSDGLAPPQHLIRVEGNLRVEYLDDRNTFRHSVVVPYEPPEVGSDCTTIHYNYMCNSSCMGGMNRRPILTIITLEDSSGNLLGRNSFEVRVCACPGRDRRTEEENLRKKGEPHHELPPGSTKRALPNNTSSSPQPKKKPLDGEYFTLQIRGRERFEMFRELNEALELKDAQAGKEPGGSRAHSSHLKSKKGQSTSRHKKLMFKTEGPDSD

Cc1ccc(O)cc1
not listed: [13] | [14] | [15] | [16] | [17] | [18]
inactive: all other assays above

O=C(NS(=O)(=O)/C=C/c1ccccc1)c1ccc(F)cc1Cl
active: [1] 13 µM | [14] 24.9 µM | [3] 13.5 µM | [5] 22 µM
not listed: [2] | [4] | [16] | [17] | [18]
inactive: all other assays above

CCn1nc(Cc2ccccc2)cc1C1CCN(C[C@H]2C[C@H](N(C)[C@@H](C(=O)O)C(C)C)C[C@@H]2c2cccc(F)c2)CC1
not listed: [1] | [5] | [8] | [14] | [18]
inactive: all other assays above

Nc1ccc(Nc2ccccc2)cc1
active: [1] 86 µM | [18] 33.2 µM | [6] 27.5 µM | [7] 43.8 µM | [15] 45.8 µM | [9] 27.2 µM | [11] 40 µM | [12] 45.1 µM
inactive: [13] | [1] | [16] | [2] | [3] | [5] | [10]

O=C(O)c1cccc(N(Cc2cccnc2)c2ccc(OC(F)F)c(OC(F)F)c2)c1
not listed: [1] | [4] | [8] | [18]
inactive: all other assays above

CCCCCCc1ccc(O)cc1O
inactive: [16] | [2] | [3] | [6] | [15] | [8] | [9] | [10] | [11] | [12]
active: [13] 69.2 µM and 73.3 µM | [16] 67.1 µM | [2] 69.2 µM and 73 µM | [3] 78.1 µM and 68.4 µM | [5] 51.2 µM and 63.3 µM and 39.6 µM | [18] 25.9 µM

CC(O)CN(CCN(CC(C)O)CC(C)O)CC(C)O (stereo unspecified)
not listed: [1] | [4] | [9] | [16]
inactive: all other assays above

CNCc1ccc(NC(=O)c2c[nH]c3c2C(=O)CCC3)cc1
not listed: [3] | [4] | [13] | [14]
inactive: all other assays above

Clc1nc(Cl)c(Cl)c(Cl)c1Cl
not listed: [1] | [8] | [11] | [16] | [17]
inactive: all other assays above

CCCCCCCCCCCCCCCO
not listed: [1] | [2] | [4] | [5] | [14] | [17]
inactive: all other assays above

C=CCCCCCCCCC(=O)O
not listed: [1] | [10] | [14]
inactive: all other assays above
